Screening results from PubChem BioAssay.
TIM10 inh: inhibits growth of TIM10 yeast strain; inhibition, % at 10 µM; S. cerevisiae TIM10 strain growth, BacTiter-Glo luminescence, 24 h; AID 463195; hit rate 1.4% among 330,000;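 active = inhibition of 40% or more at the single tested concentration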;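 also: wild-type TIM10 isogenic control strain grown at permissive 25 °C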
tim23-1 inh: growth inhibitors of tim23-1 mutant yeast; S. cerevisiae tim23-1 growth, BacTiter-Glo luminescence, 24 h; inhibition, % at 20 µM; hit rate 1.3% among 330,000; AID 463212;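 active = growth inhibition of the mutant yeast at or above 50%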;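 also: temperature-sensitive mutant grown at 25 °C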
PfHsp90 set2: reduces growth (ATP signal) of yeast expressing P. falciparum Hsp90. S. cerevisiae expressing PfHsp90, BacTiter-Glo ATP, 48 h; yeast lacking PDR1 and PDR3 efflux regulators. inhibition, % at 9.4 µM. hit rate 0.32% among 310,000. AID 504621;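 active = every replicate shows inhibition above about 80%, whatever the replicate mean, limit read from the data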
tim10-1 inh: growth inhibitors of tim10-1 mutant yeast; S. cerevisiae tim10-1 ts strain growth, BacTiter-Glo, 24 h; inhibition, % at 20 µM; hit rate 2.2% among 330,000; AID 463190;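 active = inhibition of at least 40%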;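 also: mutant grown at 25 °C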
NLRP3 yeast inh: NALP3 inhibition in yeast; Yeast reconstituted NLRP3/ASC/caspase-1, beta-gal luminescence, 24 h; inhibition, % at 10 µM; hit rate 0.39% among 330,000; AID 2825;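 active = inhibition of 50% or more; inactive = inhibition below 50%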
SKKanGAS inh: inhibitors of SKKanGAS S. pyogenes growth in kanamycin (SK-promoter or general growth effect). BacTiter-Glo, 6 h. hit rate 1.3% among 300,000. inhibition, % at 7.5 µM;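 active = mean replicate score, as percent of positive control median, at least 50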;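 also: strain carries kanamycin resistance gene driven by streptokinase promoter and grows in 40 µg/ml kanamycin; loss of luminescence reflects streptokinase promoter inhibition or plain growth inhibition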
NALP3 confirm: confirmation of NALP3 inhibitors in yeast. shares compounds with NLRP3 yeast inh. yeast expressing human NALP3, luminescence. inhibition, % at 10 µM. hit rate 81% among 1,300; in the data active = inhibition above about 48%
Casp1-ASC yeast: counter-screen for NALP3 inhibitors: yeast caspase-1-ASC | shares compounds with NLRP3 yeast inh | hit rate 66% among 1,000 | yeast expressing Caspase-1-ASC, luminescence counter screen | inhibition, % at 10 µM
NALP3 retest: retest-confirmed inhibitor of NALP3 in yeast | AID 488794 | shares compounds with NLRP3 yeast inh | yeast expressing human NALP3, luminescence read-out | hit rate 53% among 1,000 | inhibition, % at 10 µM
Of the large screens only hits and unclear results are named; the others gave an inactive call (follow-up assays come after a bar, where shown). Sampled rows, rich in hits. Any-hit rate of the full collection: about 4.6%. Rule as the data show it, unless noted: active = inhibition above about 50%; inactive = the rest.

Cc1[nH]cnc1CSCCN	NLRP3 yeast inh 58 | NALP3 confirm 69 | Casp1-ASC yeast 54 | NALP3 retest 65
COc1ccc2ncc(OC(C)=O)cc2c1	none (no result: TIM10 inh, tim23-1 inh, tim10-1 inh, NLRP3 yeast inh)
Cc1cccc(OCCCC(=O)N2CCCc3ccccc32)c1C	none
COc1cc(C(=O)NCCN2C(=O)S/C(=C\c3ccc(F)cc3)C2=O)ccc1OCC(=O)N1CCOCC1	none (no result: PfHsp90 set2)
COc1nc(-c2ccccc2)ncc1S(=O)(=O)c1ccccc1	NLRP3 yeast inh 57 | NALP3 confirm inactive | Casp1-ASC yeast inactive | NALP3 retest inactive
C#CCNC(=O)C1=C[C@H](C2CCCCC2)C[C@H](OCc2ccc(CO)cc2)O1	NLRP3 yeast inh 54 | NALP3 confirm 54 | Casp1-ASC yeast 51 | NALP3 retest inactive
Cn1c(=NC(=O)COc2ccccc2)sc2ccccc21	NLRP3 yeast inh 60 | NALP3 confirm inactive
CN(C(=O)c1cccc(NC(=O)Cc2ccc(NC(=O)C3CCN(S(=O)(=O)c4cccc([N+](=O)[O-])c4)CC3)cc2)c1)C1CCCCC1	none (no result: TIM10 inh, tim23-1 inh, tim10-1 inh, NLRP3 yeast inh, SKKanGAS inh)
COc1ccc(CNC(=O)[C@]2(C)CCC[C@@]3(C)C4CC[C@@]5(C)C[C@]4(CCC32)CC5=O)cc1 (some centres not stated)	NLRP3 yeast inh 51 (no result: PfHsp90 set2, SKKanGAS inh) | NALP3 confirm inactive
CCCCOc1ccc(C2/C(=C(\O)c3ccc4c(c3)OCCO4)C(=O)C(=O)N2CCCN2CCOCC2)cc1 (configuration not stated)	NLRP3 yeast inh 60 | NALP3 confirm 55 | Casp1-ASC yeast 68 | NALP3 retest 54
OC(CN1CCN(c2ccccc2F)CC1)c1ccc(F)cc1 (configuration not stated)	none
COc1ccc2cc(C)c3nnc(SCC(=O)Nc4cc(OC)c(OC)cc4C(=O)O)n3c2c1	none
O=C(NC1CC1)C1=C[C@H](C2CCCCC2)C[C@H](OCc2ccc(CO)cc2)O1	NLRP3 yeast inh 58 | NALP3 confirm 60 | Casp1-ASC yeast 62 | NALP3 retest inactive
O=C(Cc1cccc(Cl)c1)Nc1ccc(Br)cc1	NLRP3 yeast inh 54 | NALP3 confirm inactive | Casp1-ASC yeast 57 | NALP3 retest inactive
CCOC(=O)C1CCN(C(=O)C2COc3ccccc3O2)CC1 (configuration not stated)	none
O=C(CNC(=O)c1ccccc1Br)N/N=C\c1cc([N+](=O)[O-])cc(Br)c1O	NLRP3 yeast inh 51, SKKanGAS inh 59 | NALP3 confirm inactive | Casp1-ASC yeast inactive | NALP3 retest inactive
CN(C)CCCNC(=S)N(CCO)Cc1cc2cc3c(cc2[nH]c1=O)OCO3	none
Nc1cccnc1Sc1ccc(Cl)cc1	none (no result: PfHsp90 set2)
Cc1occc1C(=O)N1CCC2(CCCN(Cc3ccc(F)c(F)c3)C2)C1 (configuration not stated)	none
Cc1cc(C)nc(N(C#N)Cc2ccccc2)n1	none
CC(=O)Nc1ccc(NC(=O)COC(=O)c2cc(S(=O)(=O)N(C)C)ccc2N2CCCC2)cc1	none (no result: PfHsp90 set2)
COc1ccccc1N1CCN(c2nccc(C)n2)CC1	NLRP3 yeast inh 51 | NALP3 confirm 63 | Casp1-ASC yeast 52 | NALP3 retest inactive
Cc1nc2ccccc2c(=O)n1/N=C/c1ccc(N(C)C)cc1	none
Cc1cc(C)c(C#N)c(SCc2ccc(F)cc2)n1	none
Cc1ccccc1C(=O)O/N=C/c1c(N2CCOCC2)n(C)c2ccccc12	NLRP3 yeast inh 66 | NALP3 confirm 83 | Casp1-ASC yeast 92 | NALP3 retest 79
CC1(C)CC(=O)/C(=C\c2cccc([N+](=O)[O-])c2)C(C)(C)N1	NLRP3 yeast inh 59 | NALP3 confirm 55 | Casp1-ASC yeast inactive | NALP3 retest inactive
Cc1c(C(=O)NCCC2=CCCCC2)oc2ccc(S(=O)(=O)N3CCOCC3)cc12	NLRP3 yeast inh 58 (no result: PfHsp90 set2, SKKanGAS inh) | NALP3 confirm 62 | Casp1-ASC yeast 55 | NALP3 retest inactive
Cc1cc(N)n(-c2ncnc3scc(-c4ccc(Cl)cc4)c23)n1	none
